Data as given in PubChem BioAssay AID1159580 (chemical genetic matrix, 2015).
About 2,000 (36%) of roughly 5,500 compounds were called active. About 18% were inconclusive and are not listed. No stated cut-off is given here; in the data, active means normalized growth mostly below about 0.91 (no sharp cut-off); inconclusive means no clear call, values can overlap the other calls; inactive means mostly above about 0.92. The list shows a part of the results.

Assay: chemical genetic growth profiling, strain panel (AID 1159580);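 further: tested at 20 µM; growth read once vehicle control cultures reached saturation at 30 °C; 1 = growth at the plate median or of vehicle wells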
Details: growth OD

Measured: normalized growth

NC1(C(=O)O)CCCC1
inactive: S. cerevisiae deletion strains, locus YJR075W, strain HOC1, stronger effect = lower value 0.997 | S. cerevisiae deletion strains, locus YKL009W, strain mrt4, stronger effect = lower value 0.993 | S. cerevisiae deletion strains, locus YKL068W, stronger effect = lower value 1 | S. cerevisiae deletion strains, locus YKL085W, strain MDH1 (second series), stronger effect = lower value 0.996 | S. cerevisiae deletion strains, locus YKL085W, strain MDH1, stronger effect = lower value 0.996 | S. cerevisiae deletion strains, locus YKL160W, strain elf1, stronger effect = lower value 1.02 | S. cerevisiae deletion strains, locus YKL190W, strain CNB1, stronger effect = lower value 1.01 | S. cerevisiae deletion strains, locus YKR001C, strain vps1, stronger effect = lower value 0.998 | S. cerevisiae deletion strains, locus YKR026C, strain gcn3, stronger effect = lower value 1.02 | S. cerevisiae deletion strains, locus YKR091W, strain srl3, stronger effect = lower value 1.01 | S. cerevisiae deletion strains, locus YLL001W, strain dnm1, stronger effect = lower value 1.03 | S. cerevisiae deletion strains, locus YLL026W, stronger effect = lower value 1.01 | S. cerevisiae deletion strains, locus YLL041C, strain sdh2, stronger effect = lower value 1.02 | S. cerevisiae deletion strains, locus YLR027C, strain aat2, stronger effect = lower value 1.02 | S. cerevisiae deletion strains, locus YLR039C, strain RIC1, stronger effect = lower value 0.971 | S. cerevisiae deletion strains, locus YLR058C, strain SHM2, stronger effect = lower value 1.01 | S. cerevisiae deletion strains, locus YLR102C, strain apc9, stronger effect = lower value 1 | S. cerevisiae deletion strains, locus YLR113W, strain HOG1, stronger effect = lower value 1.06 | S. cerevisiae deletion strains, locus YLR221C, strain rsa3, stronger effect = lower value 0.994 | S. cerevisiae deletion strains, locus YLR258W, strain gsy2, stronger effect = lower value 1.02 | S. cerevisiae deletion strains, locus YLR262C, strain YPT6 (second series), stronger effect = lower value 1.04 | S. cerevisiae deletion strains, locus YLR262C, strain YPT6, stronger effect = lower value 1.02 | S. cerevisiae deletion strains, locus YLR268W, strain sec22, stronger effect = lower value 1.01 | S. cerevisiae deletion strains, locus YLR320W, strain mms22, stronger effect = lower value 1.03 | S. cerevisiae deletion strains, locus YLR330W, strain CHS5, stronger effect = lower value 1 | S. cerevisiae deletion strains, locus YLR342W, strain FKS1 (second series), stronger effect = lower value 1 | S. cerevisiae deletion strains, locus YLR342W, strain FKS1, stronger effect = lower value 1.02 | S. cerevisiae deletion strains, locus YLR357W, strain rsc2, stronger effect = lower value 1.02 | S. cerevisiae deletion strains, locus YLR370C, strain arc18, stronger effect = lower value 1.02 | S. cerevisiae deletion strains, locus YLR371W, strain rom2, stronger effect = lower value 1 | S. cerevisiae deletion strains, locus YLR384C, strain iki3, stronger effect = lower value 1.02 | S. cerevisiae deletion strains, locus YLR418C, strain cdc73, stronger effect = lower value 0.992 | S. cerevisiae deletion strains, locus YML016C, strain PPZ1, stronger effect = lower value 1 | S. cerevisiae deletion strains, locus YML032C, strain rad52, stronger effect = lower value 0.995 | S. cerevisiae deletion strains, locus YML120C, strain ndi1, stronger effect = lower value 1.03 | S. cerevisiae deletion strains, locus YML124C, strain tub3, stronger effect = lower value 0.998 | S. cerevisiae deletion strains, locus YMR058W, strain fet3, stronger effect = lower value 1.02 | S. cerevisiae deletion strains, locus YMR078C, strain ctf18, stronger effect = lower value 0.998 | S. cerevisiae deletion strains, locus YMR125W, strain sto1, stronger effect = lower value 1.05 | S. cerevisiae deletion strains, locus YMR129W, stronger effect = lower value 1.02 | S. cerevisiae deletion strains, locus YMR205C, strain PFK2, stronger effect = lower value 1.03 | S. cerevisiae deletion strains, locus YMR223W, strain ubp8, stronger effect = lower value 1.01 | S. cerevisiae deletion strains, locus YMR231W, strain pep5, stronger effect = lower value 1.02 | S. cerevisiae deletion strains, locus YMR307W, strain GAS1, stronger effect = lower value 1.01 | S. cerevisiae deletion strains, locus YNL067W, strain RPL9B, stronger effect = lower value 1 | S. cerevisiae deletion strains, locus YNL071W, strain lat1, stronger effect = lower value 1.02 | S. cerevisiae deletion strains, locus YNL128W, strain TEP1, stronger effect = lower value 1.02 | S. cerevisiae deletion strains, locus YNL183C, strain NPR1, stronger effect = lower value 0.946 | S. cerevisiae deletion strains, locus YNL209W, strain ssb2, stronger effect = lower value 1.01 | S. cerevisiae deletion strains, locus YNL233W, strain BNI4, stronger effect = lower value 0.991 | S. cerevisiae deletion strains, locus YNL248C, strain rpa49, stronger effect = lower value 1 | S. cerevisiae deletion strains, locus YNL250W, strain rad50, stronger effect = lower value 1.02 | S. cerevisiae deletion strains, locus YNL271C, strain bni1, stronger effect = lower value 0.998 | S. cerevisiae deletion strains, locus YNL298W, strain CLA4, stronger effect = lower value 1.01 | S. cerevisiae deletion strains, locus YNL307C, strain MCK1, stronger effect = lower value 0.996 | S. cerevisiae deletion strains, locus YNL322C, strain KRE1 (second series), stronger effect = lower value 1.01 | S. cerevisiae deletion strains, locus YNL322C, strain KRE1, stronger effect = lower value 1.01 | S. cerevisiae deletion strains, locus YNR049C, strain mso1, stronger effect = lower value 1.01 | S. cerevisiae deletion strains, locus YNR052C, strain pop2, stronger effect = lower value 1.01 | S. cerevisiae deletion strains, locus YOL006C, strain TOP1, stronger effect = lower value 0.987 | S. cerevisiae deletion strains, locus YOL012C, strain htz1 0.665 | S. cerevisiae deletion strains, locus YOL147C, strain pex11, stronger effect = lower value 0.993 | S. cerevisiae deletion strains, locus YOR001W, strain rrp6, stronger effect = lower value 1.03 | S. cerevisiae deletion strains, locus YOR061W, strain CKA2, stronger effect = lower value 1.01 | S. cerevisiae deletion strains, locus YOR069W, strain VPS5, stronger effect = lower value 1.01 | S. cerevisiae deletion strains, locus YOR070C, strain gyp1, stronger effect = lower value 1.02 | S. cerevisiae deletion strains, locus YOR080W, strain dia2, stronger effect = lower value 1.02 | S. cerevisiae deletion strains, locus YOR083W, strain WHI5, stronger effect = lower value 1.03 | S. cerevisiae deletion strains, locus YOR106W, strain vam3, stronger effect = lower value 1.02 | S. cerevisiae deletion strains, locus YOR136W, strain idh2, stronger effect = lower value 0.998 | S. cerevisiae deletion strains, locus YOR144C, strain elg1, stronger effect = lower value 0.997 | S. cerevisiae deletion strains, locus YOR184W, strain ser1, stronger effect = lower value 0.996 | S. cerevisiae deletion strains, locus YOR231W, strain MKK1, stronger effect = lower value 1.04 | S. cerevisiae deletion strains, locus YOR265W, strain rbl2, stronger effect = lower value 1.01 | S. cerevisiae deletion strains, locus YOR270C, strain vph1, stronger effect = lower value 1.07 | S. cerevisiae deletion strains, locus YOR290C, strain snf2, stronger effect = lower value 1.02 | S. cerevisiae deletion strains, locus YOR316C, strain cot1, stronger effect = lower value 1 | S. cerevisiae deletion strains, locus YPL051W, strain arl3, stronger effect = lower value 1.03 | S. cerevisiae deletion strains, locus YPL055C, strain LGE1, stronger effect = lower value 1.03 | S. cerevisiae deletion strains, locus YPL078C, strain atp4, stronger effect = lower value 1.04 | S. cerevisiae deletion strains, locus YPL106C, strain sse1, stronger effect = lower value 1.02 | S. cerevisiae deletion strains, locus YPL240C, strain hsp82, stronger effect = lower value 1.01 | S. cerevisiae deletion strains, locus YPL256C, strain CLN2, stronger effect = lower value 1.04 | S. cerevisiae deletion strains, locus YPR119W, strain clb2, stronger effect = lower value 0.998 | S. cerevisiae deletion strains, locus YPR141C, strain kar3, stronger effect = lower value 0.991 | S. cerevisiae deletion strains, locus YPR163C, strain tif3, stronger effect = lower value 1 | S. cerevisiae deletion strains, locus YPR167C, strain met16, stronger effect = lower value 0.992 | S. cerevisiae deletion strains, strain wtn01, stronger effect = lower value 0.994 | S. cerevisiae strains, strain wild type, stronger effect = lower value 1.01
